# Assay results: PubChem BioAssay AID463173 (ICCB-Longwood Screening Facility, Harvard Medical School, 2010)
# The whole screen tested about 52,000 compounds, of which about 1,700 (3.3%) were called active. The full list was thinned out, with actives kept by preference. Values without a mark were called inactive. No stated cut-off is given here; in the data, active means survival mostly below about 52% (no sharp cut-off); inactive means mostly above about 56%.
# Test system: Wild type
# Assay: S. aureus survival, RN4220 and DeltatarO strains – OD600, teichoic acid synthesis inhibitors, primary screen (AID 463173)
# Conditions: S. aureus RN4220 wild type/DeltatarO growth, OD600, 18 h, stronger effect = lower value, screened at 18.75 µg/mL (by protocol)
row,SMILES,survival
1,Cc1ccc(Cl)cc1N1CCN(C(=O)c2sc3nc4n(c(=O)c3c2C)CCC4)CC1,75%
2,COc1cccc(Cn2c(=O)n(-c3cccc(Cl)c3C)c(=O)c3c4c(sc32)CN(C(C)=O)CC4)c1,75%
3,COc1ccc(N2CCN(C(=O)c3cccc(NC(=O)c4nsc5ccccc45)c3)CC2)cc1,131%
4,O=C(NCC12CC3CC(CC(C3)C1)C2)c1cc2nc(-c3ccc(Cl)cc3)cc(C(F)(F)F)n2n1,60%
5,Cc1nn(-c2ccccc2)c(OC(=O)C(C)C)c1Sc1ccc(Cl)cc1,39%
6,COc1ccc(CNC(=O)CSc2ncc3c(n2)-c2ccc(Cl)cc2N(Cc2ccccc2)S3(=O)=O)cc1,22%
7,CCOc1ccc(S(=O)(=O)NCCc2sc(-c3ccc(C)cc3)nc2C)cc1,73%
8,Cc1ccc(-n2cnc3ccccc3c2=O)cc1C,89%
9,Cc1cc(C)cc(Nc2ncnc3sc4c(c23)CCCC4)c1,-3% (active)
10,Cc1ccc(-n2ncc(C(=O)NCCCN3CCN(c4cccc(Cl)c4)CC3)c2-n2cccc2)cc1,59%
11,COc1ccc(-c2cc(C(F)(F)F)nc(SCC(=O)N3CCCCC3)n2)cc1OC,90%
12,CCOc1ccccc1NC(=O)CN1C(=O)C(=O)c2ccccc21,115%
13,O=C(Nc1ccc(F)c(Cl)c1)N1CCN(C(=O)c2nsc3ccccc23)CC1,70%
14,Cc1ccc(CCNC(=O)c2c(C)nn(-c3ccc(F)cc3)c2-n2cccc2)cc1,60%
15,O=c1oc2ccccc2n1CCCOc1ccccc1Cl,0% (active)
16,CCCCc1nc2ccccc2n1CC(=O)N(COCC)c1c(C)cccc1CC,-1% (active)
17,COc1cc(CNCCSc2nnnn2C)ccc1OCc1ccccc1C,68%
18,COC(=O)c1ccc2c(=O)n(CCCCCC(=O)N3CCN(c4ccc(OC)cc4)CC3)c(=O)[nH]c2c1,66%
19,CC(=O)N1c2ccc(S(=O)(=O)N3CCCCCC3)cc2CC1C(=O)NCc1ccccc1F (configuration not stated),131%
20,Fc1cccc(Cl)c1Cn1c(-c2cccs2)nc2ccccc21,26% (active)
21,COc1ccc(-c2cc3nccc(-c4cc(Cl)c(C)cc4O)n3n2)cc1,82%
22,O=C(NCc1ccncc1)C1CCN(C(=O)c2cccc(Cl)c2)CC1,111%
23,COc1ccc(N2CC(NC(=O)c3ccco3)CC2=O)cc1 (configuration not stated),49%

row,SMILES,survival
1,COc1ccc(Nc2c3c(nc4ccccc24)CCC3)cc1Cl,72%
2,CCOc1ccc(Cn2c(-c3ccc(OCC)c(OC)c3)nc3ccccc32)cc1OC,94%
3,COc1ccc(/C=C\c2onc(C)c2S(=O)(=O)N2CCC(C(=O)Nc3ccccc3OC)CC2)cc1,116%
4,O=C(CC1N=C2c3ccccc3N=C(SCC(=O)Nc3ccc(F)cc3)N2C1=O)NCc1ccc2c(c1)OCO2 (configuration not stated),80%
5,Cc1ccc(C(=O)N2c3ccc(C)cc3C(C)(c3ccccc3)CC2(C)C)cc1 (configuration not stated),2% (active)
6,Cc1ccc(C2C=C(c3ccccc3)Nc3nc(NS(=O)(=O)c4ccccc4)nn32)cc1 (configuration not stated),83%
7,COc1ccc(-c2cccc(NS(=O)(=O)c3cc(C(F)(F)F)ccc3Cl)c2)nn1,59%
8,Cc1cccc(NC(=O)CSc2nc3n[nH]c(C)c3c(=N)n2-c2cccc(Cl)c2)c1,14% (active)
9,CC(C)(C)c1cc(-c2ccccc2)n[nH]1,132%
10,COc1ccc(CNC(=O)c2cccn2-c2nnc(N3CCCCC3)s2)c(OC)c1,-2% (active)
11,COc1ccc(NC(=O)CSc2nnc(N)s2)cc1,73%
12,Cc1nn(-c2ccccc2)c(-n2cccc2)c1C(=O)NCCc1ccc(Cl)cc1,2% (active)
13,Nc1nonc1-c1nc2ccccc2n1Cc1ccc(Br)cc1,93%
14,Cc1ccc2nc(-c3ccc(F)cc3)c(NC(C)(C)CC(C)(C)C)n2c1,14% (active)
15,Cc1cccc(CNC(=O)Cn2ccc3cc(S(=O)(=O)N4CCC(C)CC4)ccc32)c1,67%
16,CCCCN(CC)CCCNC(=O)c1cc2c(=O)oc3ccc(C)cc3c2s1,97%
17,Cc1ccc(C(=O)Nc2ccc(-c3nc4ccccc4s3)cc2C)cc1C,73%
18,Cc1cccc(N2CCN(Cc3nnc(-c4ccc5c(c4)OCO5)o3)CC2)c1C,83%
19,CCOc1ccc(CNC(=O)CCS(=O)(=O)c2cc3c4c(c2)CCN4C(=O)CC3)cc1,71%
20,CCC1CCCCN1C(=O)Cn1c(=O)cc(C(F)(F)F)c2c(C)nn(C)c21 (configuration not stated),68%
21,COc1ccc(C(=O)NCCn2cc(SCc3cccc(F)c3)c3ccccc32)cc1OC,68%
22,COc1ccc(N2CCN(CCCNC(=O)c3cnn(-c4ccc(F)cc4)c3-n3cccc3)CC2)cc1,77%
23,CCCCN1C(=O)c2[nH]nc(-c3ccccc3O)c2C1c1cc(Br)c(O)c(OC)c1 (configuration not stated),10% (active)

row,SMILES,survival
1,CC(C)C(c1nnnn1Cc1ccccc1)N1CCCc2ccccc21 (configuration not stated),122%
2,COc1ccc(C(=O)NCc2nnc(SCC(=O)Nc3ccccc3)n2-c2ccc(F)cc2)cc1,78%
3,CCSc1nc2ccccc2c(OCc2ccccc2Cl)c1C(=O)OC,75%
4,COc1cc(Nc2nc3ccc(Cl)cc3nc2-n2nc(C)cc2C)cc(OC)c1,93%
5,CCCCCn1c(NCc2ccc(OC)cc2)nc2ccccc21,-2% (active)
6,Cc1[nH]c(=O)[nH]c(=O)c1CSCC(=O)O,108%
7,Cc1ccc(CCNC(=O)c2ccc(CSCc3ccccc3C)o2)cc1,0% (active)
8,O=C(Cc1cccs1)NC1CC(=O)N(c2ccccc2)C1 (configuration not stated),78%
9,CC1CCN(c2oc(-c3cccs3)nc2S(=O)(=O)c2ccccc2)CC1,24%
10,COc1ccccc1CN1C(=O)C(=O)c2cccc(C)c21,107%
11,CC(=O)c1ccc(NS(=O)(=O)c2cnc(N)nc2)cc1,1% (active)
12,COc1cccc2cc(-c3nc4ccc(C)cc4[nH]3)c(=O)oc12,73%
13,COc1ccc(-c2cc(C(=O)Oc3ccc(C)c(C)c3)c3ccccc3n2)cc1,30%
14,CCN(Cc1ccccc1)C(=O)Cn1cc(S(=O)(=O)Cc2cccc(Cl)c2)c2ccccc21,75%
15,Cc1sc2nc(SCC(=O)N(CCO)CCO)n(C3CCCCC3)c(=O)c2c1C,106%
16,CCc1nn2c(-c3ccco3)ccnc2c1-c1ccc(F)cc1,71%
17,CCCNS(=O)(=O)c1ccc(OCC(=O)NCc2ccccn2)cc1,122%
18,CCOC(=O)c1cc(-c2ccccc2)n(-c2cccc(C(=O)Nc3ccc(OC)cc3)c2)c1C,77%
19,CSc1nc(Nc2cccc(C)c2)c(C#N)c(-c2ccccc2)n1,104%
20,CCOC(=O)C1CCN(C(=O)c2ccc3c(c2)sc2nc(-c4ccccc4)cn23)CC1,42%
21,Cc1nc(N2CCCC2)c2c(C(=O)Nc3cccc(Cl)c3)c(C)oc2n1,-3% (active)
22,CCc1ccc(-c2[nH]c3c(c2-c2c(-n4cccc4)n(C)c(=O)n(C)c2=O)c(=O)n(C)c(=O)n3C)cc1,105%
23,Fc1ccc(-c2nc(-c3cccs3)c(-c3cccs3)[nH]2)cc1,79%

row,SMILES,survival
1,Cc1ccc(NS(=O)(=O)c2cc3[nH]c(=O)c(=O)[nH]c3cc2C)cc1N(C)C,81%
2,Cc1ccc2nc(N3CCN(c4cccc(Cl)c4)CC3)c(-n3nc(C)cc3C)nc2c1,3% (active)
3,COc1ccc(NC(=O)c2ccco2)cc1NC(=O)C(C)Oc1ccc(Cl)cc1Cl (configuration not stated),6% (active)
4,CCN(CC)C1=C(C(=O)c2ccccc2)NS(=O)(=O)c2ccccc21,103%
5,CC1CCN(c2ncnc3c2c(-c2ccccc2)cn3-c2ccc(Br)cc2)CC1,72%
6,Cc1cccc(-c2noc(CN(C(=O)COc3ccc(C(C)C)cc3)C(C)C)n2)c1,3% (active)
7,CN1CCN(C(=O)/C=C\C(=O)O)CC1,122%
8,Cc1ccc(Nc2nc(N)nc(CSc3nc4ccccc4s3)n2)cc1,32%
9,CC(C)(C)c1ccc(C(=O)NCC(c2ccco2)S(=O)(=O)c2ccc(F)cc2)cc1 (configuration not stated),131%
10,CCOc1ccc(-n2c(-c3ccc(OC)cc3)cc3c2CC(C)(C)CC3=O)cc1,41%
11,O=S(=O)(NCc1nc2cccnc2n1Cc1ccc(F)cc1)c1ccc(Cl)s1,-6% (active)
12,O=C(O)c1cccc(NC(=O)c2cccc(S(=O)(=O)Nc3cccc(F)c3)c2)c1,169%
13,C=Cc1ccc(Cn2nc(-c3ccc(C)cc3)ccc2=O)cc1,57%
14,COC(=O)c1ccc([C@@H]2Nc3c(OC)ccc(C)c3[C@@H]3C=CC[C@@H]32)cc1,77%
15,COc1cc(C(=O)Nc2ccc(OCc3cc(=O)n4cccc(C)c4n3)cc2)cc(OC)c1OC,133%
16,FC(F)(F)Sc1ccc2noc(-c3ccccc3)c2c1,115%
17,CC(=O)N1c2ccccc2N(C)C(=O)C1(C)C,105%
18,COc1ccc(CCNC(=O)CCc2c(C)c3cc4c(C)coc4c(C)c3oc2=O)cc1OC,105%
19,CC(=O)N1c2ccccc2C(C)(c2ccc(C)cc2)CC1(C)C (configuration not stated),-2% (active)
20,Fc1ccc(F)c(Nc2c3c(nc4ccc(Cl)cc24)CCC3)c1,-1% (active)
21,CCOc1ccc(NC(=O)CSc2nc(-c3cccs3)cc(C(F)(F)F)c2C#N)cc1,66%
22,COc1ccc(CCNC(=O)CCCCn2c(=O)c3ccccc3n(Cc3ccc(Cl)cc3)c2=O)cc1OC,105%
23,CCOC(=O)c1c(C)[nH]c(C)c1S(=O)(=O)N(C)CC(=O)Nc1cccc(C(F)(F)F)c1,69%
